PD-1 reverse act: reversal of PD-1 mediated T-cell inhibition. primary human CD4 T cells, PD-L1 beads, CellTiter-Glo 96 h. 29,000 tested, under 10 active. activation, % (concentration not given with the values); call rule not given here;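 also: 0% = median vehicle wells and 100% = positive control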
STK33 inh: human STK33 kinase inhibition | 0.44% of 27,000 active | inhibition, % at 12.5 µM | ADP-Glo luminescence, MBP substrate; in the data active = inhibition above about 20%
Target sequence (Q9BYT3 whole entry, looked up): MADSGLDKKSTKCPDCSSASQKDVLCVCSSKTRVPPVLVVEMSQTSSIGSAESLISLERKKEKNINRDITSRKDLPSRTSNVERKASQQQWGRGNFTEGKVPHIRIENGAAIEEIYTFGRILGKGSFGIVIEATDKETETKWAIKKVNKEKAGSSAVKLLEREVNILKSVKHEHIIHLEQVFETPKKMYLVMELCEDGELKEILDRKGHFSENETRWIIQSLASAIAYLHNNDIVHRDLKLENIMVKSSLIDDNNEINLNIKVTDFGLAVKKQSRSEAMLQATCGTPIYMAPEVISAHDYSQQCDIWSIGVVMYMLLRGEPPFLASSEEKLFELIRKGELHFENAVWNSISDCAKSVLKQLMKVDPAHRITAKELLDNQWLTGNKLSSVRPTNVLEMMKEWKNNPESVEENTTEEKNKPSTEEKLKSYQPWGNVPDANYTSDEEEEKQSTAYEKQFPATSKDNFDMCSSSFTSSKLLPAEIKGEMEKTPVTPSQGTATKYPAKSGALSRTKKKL
NOMO-1 viab: STK33 inhibitor candidate reducing NOMO-1 cell viability; NOMO-1 AML viability, CellTiter-Glo luminescence, 72 h; 7.5% of 37,000 active; inhibition, % (no concentration beside the values); in the data active = inhibition above about 80%
An asterisk follows results filed as active; ! = not confirmed by another sample. This is one part of a sample in which hits are shown more often than they occur.

`C[C@@H]1CN([C@@H](C)CO)C(=O)Cc2cc(NS(=O)(=O)c3ccc(F)cc3)ccc2O[C@@H]1CN(C)Cc1ccc(Oc2ccccc2)cc1` gave STK33 inh 4 and NOMO-1 viab 122*.
For O=C1CCC(=O)N1CNc1cccc(Cl)c1 the results were PD-1 reverse act 0 and NOMO-1 viab 19.
Screening CCCCC1(COC(=O)c2ccc(OC)cc2)C(=O)N(c2ccccc2)N(c2ccccc2)C1=O returned PD-1 reverse act 0 and NOMO-1 viab 66.
For COc1ccc(CN(C)C[C@@H]2Oc3c(NC(=O)Nc4ccc(F)cc4)cccc3C(=O)N([C@H](C)CO)C[C@H]2C)cc1 the results were PD-1 reverse act -5 and NOMO-1 viab 94*.
CC(=O)Nc1ccc(NC(=O)CSc2nnc(-c3ccncc3)n2-c2ccc(Cl)cc2)cc1 was read as PD-1 reverse act 3, STK33 inh 1 and NOMO-1 viab -36.
COc1ccc(CN(C)C[C@@H]2Oc3ccc(NS(=O)(=O)c4ccc(Cl)cc4)cc3CC(=O)N([C@@H](C)CO)C[C@@H]2C)cc1 was read as PD-1 reverse act 1, STK33 inh -2 and NOMO-1 viab 9.
For Cc1cccc(C)c1NC(=O)CN(c1ccc(Cl)c(C(F)(F)F)c1)S(C)(=O)=O the results were PD-1 reverse act -3, STK33 inh 1 and NOMO-1 viab -7.
O=C(CC1C(=O)N(c2ccccc2)C(=O)N1Cc1cccs1)Nc1ccccc1 (stereo not given) was read as PD-1 reverse act 1, STK33 inh -4 and NOMO-1 viab 20.
Screening COc1ccc(CCC(=O)CCc2ccc(OC)cc2)cc1 returned PD-1 reverse act -1 and NOMO-1 viab 16.
Screening C[C@@H]1CN([C@H](C)CO)C(=O)Cc2cc(NC(=O)Nc3ccc4c(c3)OCO4)ccc2O[C@@H]1CN(C)C(=O)Nc1ccc(C(F)(F)F)cc1 returned PD-1 reverse act 2, STK33 inh -2 and NOMO-1 viab 8.
`C[C@@H]1CN([C@H](C)CO)C(=O)Cc2cc(NC(=O)C3CCCCC3)ccc2O[C@@H]1CN(C)Cc1ccc(C(=O)Nc2ccccc2N)cc1` gave PD-1 reverse act 0 and NOMO-1 viab inconclusive.
For C[C@@H]1CN([C@H](C)CO)C(=O)Cc2cc(NC(=O)Cc3cn(C)c4ccccc34)ccc2O[C@@H]1CN(C)Cc1ccccc1 the results were PD-1 reverse act -3, STK33 inh 1 and NOMO-1 viab 107*.
Screening C[C@@H]1CN([C@@H](C)CO)C(=O)c2cccc(NC(=O)c3ccc(-c4nccs4)cc3)c2O[C@H]1CN(C)Cc1ccc(C(=O)Nc2ccccc2N)cc1 returned PD-1 reverse act -1 and NOMO-1 viab 126*.
COC(=O)c1cccc(N=C(N)N=C(N)N)c1 was read as PD-1 reverse act 0 and NOMO-1 viab -9.
CCOC(=O)C1CCN(S(=O)(=O)Cc2ccccc2)C1=O (stereo not given) was read as PD-1 reverse act 0, STK33 inh 1 and NOMO-1 viab 112*.
For CC1OC(OCC2OC(OCC3(C)C(O)CCC4(C)C3CCC3(C)C4CCC4C5=CC(C)(C)CCC5(C(=O)O)CCC43C)C(O)C(O)C2O)C(O)C(O)C1O (stereo not given) the results were PD-1 reverse act -1, STK33 inh -2 and NOMO-1 viab 5.
Screening O=C1NC(=O)c2cc(-c3ccccc3)ccc21 returned PD-1 reverse act 0 and NOMO-1 viab -13.
`CSc1ccc2c(c1)C(N1CCN(C)CC1)Cc1ccccc1S2` (stereo not given) gave PD-1 reverse act -1, STK33 inh 0 and NOMO-1 viab 143*!.
`C[C@@H]1CN([C@H](C)CO)C(=O)Cc2cc(NC(=O)Nc3cccc4ccccc34)ccc2O[C@H]1CN(C)CC1CCCCC1` gave STK33 inh 4 and NOMO-1 viab 9.
COc1cc(NC(=O)Cn2cnc3c2c(=O)n(C)c(=O)n3C)cc(OC)c1OC was read as PD-1 reverse act 1, STK33 inh -1 and NOMO-1 viab -16.
For C=CCNC1=C2C[C@@H](C)C[C@H](OC)[C@H](O)[C@@H](C)/C=C(\C)[C@H](OC(N)=O)[C@@H](OC)C=C/C=C(/C)C(=O)NC(=CC1=O)C2=O the results were STK33 inh 0 and NOMO-1 viab 119*.
For C[C@@H]1CN([C@H](C)CO)C(=O)Cc2cc(NC(=O)Nc3cccc4ccccc34)ccc2O[C@@H]1CN(C)Cc1ccc(Oc2ccccc2)cc1 the results were PD-1 reverse act -5, STK33 inh -7 and NOMO-1 viab 111*.
Screening Clc1ccccc1/C=C/C=Nc1ccc(N2CCOCC2)cc1 returned PD-1 reverse act 0 and NOMO-1 viab 122*.
Screening CC12CC34CC(O)C5C(CO)(CO)CC(=O)CC5(C)C3CC1C2C4 (stereo not given) returned STK33 inh -3.
Cc1ccc(S(=O)(=O)Nc2cccc3c2O[C@H](CN(C)Cc2ccc(Oc4ccccc4)cc2)[C@@H](C)CN([C@@H](C)CO)C3=O)cc1 was read as PD-1 reverse act 2 and NOMO-1 viab 12.
For C[C@H]1CN([C@@H](C)CO)C(=O)c2cc(NS(=O)(=O)c3ccc(F)cc3)ccc2O[C@H]1CN(C)Cc1ccc(-c2ccccc2)cc1 the results were PD-1 reverse act -2, STK33 inh 2 and NOMO-1 viab 45.
COc1c(CC=C(C)C)c2c(c3oc(=O)c(-c4ccc(OC(C)=O)cc4)c(OC(C)=O)c13)C=CC(C)(C)O2 was read as PD-1 reverse act 0, STK33 inh -3 and NOMO-1 viab 32.
For C[C@@H]1CN([C@@H](C)CO)C(=O)c2cccc(N(C)C)c2O[C@H]1CN(C)Cc1ccc(C(=O)Nc2ccccc2N)cc1 the results were PD-1 reverse act -2 and NOMO-1 viab 90*.
`C[C@H](CO)N1C[C@H](C)[C@H](CN(C)Cc2ccncc2)Oc2ccc(NC(=O)Nc3ccc(F)cc3)cc2CC1=O` gave PD-1 reverse act 1, STK33 inh -1 and NOMO-1 viab -8.
`C[C@H](CO)N1C[C@H](C)[C@H](CN(C)Cc2ccc(Cl)c(Cl)c2)Oc2ccc(NC(=O)Cc3cn(C)c4ccccc34)cc2C1=O` gave PD-1 reverse act -2 and NOMO-1 viab 108*.
`O=[N+]([O-])c1ccc(OCc2nc(-c3ccncc3)no2)cc1` gave PD-1 reverse act -1, STK33 inh -3 and NOMO-1 viab 21.
Screening C[C@@H]1CN([C@@H](C)CO)C(=O)c2cccc(NC(=O)Nc3ccc(C(F)(F)F)cc3)c2O[C@H]1CN(C)Cc1ccc(C(=O)Nc2ccccc2N)cc1 returned PD-1 reverse act -5 and NOMO-1 viab 128*.
Screening COc1ccc(C)cc1NC(=S)NCc1cnn(C)c1 returned PD-1 reverse act 1, STK33 inh -2 and NOMO-1 viab -2.
Screening CC(=O)O[C@H]1C[C@@H](OC(C)=O)C(C)(C)C2C[C@@H](OC(C)=O)[C@]3(C)C([C@H](OC(C)=O)C[C@@]4(C)[C@H](c5ccoc5)OC(=O)[C@H]5O[C@]543)[C@]21C (stereo not given in full) returned STK33 inh 1 and NOMO-1 viab 40.
Screening COC(=O)C1=C(C)NC(=O)CC1c1ccccc1C (stereo not given) returned PD-1 reverse act 1 and NOMO-1 viab -5.
`C[C@@H]1CN([C@@H](C)CO)C(=O)c2cc(NS(=O)(=O)c3ccc(Cl)cc3)ccc2O[C@@H]1CN(C)Cc1ccc(C(=O)Nc2ccccc2N)cc1` gave PD-1 reverse act -3 and NOMO-1 viab 110*.

Screening data from PubChem.
